SNCA expr inhib: reduces expression of the alpha-synuclein gene; AID 1671194; actives 0.17% (n = 140,000); Potency, µM (highest dose often 57.2 µM), actives largely listed as inhibitors; HEK-293 SNCA-luciferase knock-in, luminescence, 24 h; further: nearly all actives have a fitted effect of over 45% in size
HEK293 tox: HEK 293 cell cytotoxicity. HEK 293 viability, ATP luminescence (CellTiter-Glo), 48-72 h. Potency, µM (top dose mostly 115 µM), hits mostly inhibitors. actives 6.6% (n = 94,000). AID 1345083; further: nearly all actives have a fitted effect of over 60% in size
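Viability of HEK 293 cells, plated at 250 cells/well, was judged by cellular ATP after compound treatment for 48 or 72 hr. Luminescence was imaged 10 min after CellTiter-Glo addition at room temperature.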
NPR1 antag: blocks ANP-stimulated signaling of human Npr1 receptor; HEK293 hNpr1 GloSensor cGMP, ANP-stimulated luminescence; actives 1.6% (n = 76,000); Potency, µM (highest dose often 46.3 µM), most hits filed as inhibitors; calls by dose curve; further: nearly all actives have a fitted effect of over 60% in size
Target sequence (P16066 whole entry, looked up): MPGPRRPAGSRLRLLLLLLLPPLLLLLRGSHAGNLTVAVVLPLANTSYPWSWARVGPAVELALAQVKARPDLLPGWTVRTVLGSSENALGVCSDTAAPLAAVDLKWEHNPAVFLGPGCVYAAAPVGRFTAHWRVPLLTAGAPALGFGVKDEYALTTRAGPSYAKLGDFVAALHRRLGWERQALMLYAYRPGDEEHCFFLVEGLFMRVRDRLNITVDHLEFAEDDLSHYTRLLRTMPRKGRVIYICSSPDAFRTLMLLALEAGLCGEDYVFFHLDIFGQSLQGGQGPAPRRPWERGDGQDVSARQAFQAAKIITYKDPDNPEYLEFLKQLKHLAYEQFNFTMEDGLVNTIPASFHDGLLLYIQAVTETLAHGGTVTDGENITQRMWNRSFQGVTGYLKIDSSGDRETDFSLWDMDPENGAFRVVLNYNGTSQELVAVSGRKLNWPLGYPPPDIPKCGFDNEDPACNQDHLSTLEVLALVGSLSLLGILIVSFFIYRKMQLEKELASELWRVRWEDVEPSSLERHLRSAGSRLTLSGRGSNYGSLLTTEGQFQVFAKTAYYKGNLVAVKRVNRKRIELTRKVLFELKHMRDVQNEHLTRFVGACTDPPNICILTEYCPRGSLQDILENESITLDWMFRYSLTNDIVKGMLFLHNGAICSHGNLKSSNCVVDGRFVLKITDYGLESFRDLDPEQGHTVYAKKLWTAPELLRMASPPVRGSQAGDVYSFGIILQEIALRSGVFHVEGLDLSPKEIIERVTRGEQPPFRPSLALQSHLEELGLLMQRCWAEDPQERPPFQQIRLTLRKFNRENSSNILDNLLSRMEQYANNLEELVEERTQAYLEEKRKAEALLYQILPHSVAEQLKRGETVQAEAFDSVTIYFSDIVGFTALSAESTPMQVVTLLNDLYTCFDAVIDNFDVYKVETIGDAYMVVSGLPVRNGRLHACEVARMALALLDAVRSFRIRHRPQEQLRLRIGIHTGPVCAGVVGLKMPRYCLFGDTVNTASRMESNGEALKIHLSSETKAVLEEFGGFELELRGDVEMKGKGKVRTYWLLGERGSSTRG
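Compound pre-incubated 30 min at room temperature on GloSensor-loaded HEK293 cells stably carrying hNpr1 and the pGS-40F cGMP biosensor. Stimulation uses hNppA at 0.1 nM final; luminescence is taken at baseline and 20 min post-agonist.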
HEK293 viab: cell viability loss counter-screen | HEK-293-SNCA-luc viability, GF-AFC fluorescence, 24 h | Potency, µM (series often up to 57.1 µM), most hits filed as cytotoxic | actives 0.12% (n = 150,000) | AID 1671193; further: nearly all actives have a fitted effect of over 30% in size
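HEK-293-SNCA-luc cells (1500/well) plated 24 h, then exposed 24 h to a dilution series; GF-AFC added 30 min at 37C, fluorescence 405/540 nm; normalised to medium-only and DMSO wells, Hill fit.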
NIH3T3 tox: kills NIH 3T3 cells; AID 1345082; Potency, µM (titrated, usually from 96.7 µM), most hits filed as inhibitors; actives 4.3% (n = 94,000); NIH 3T3 viability, CellTiter-Glo ATP luminescence, 48-72 h; further: nearly all actives have a fitted effect of over 55% in size
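NIH 3T3 cells at 400 cells/well received 23 nL of compound by pintool and were incubated 48 or 72 h at 37 °C. Viability was read as ATP-coupled CellTiter-Glo luminescence.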
FLuc inh: inhibitors of firefly (Photinus pyralis) luciferase | Potency, µM (highest dose often 115 µM), hits mostly inhibitors | actives 2.5% (n = 76,000) | purified P. pyralis luciferase, luminescence, biochemical | P08659; further: nearly all actives have a fitted effect of over 65% in size
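Purified 10nM P. pyralis luciferase with 10uM D-luciferin and 10uM ATP in 50mM Tris acetate pH 7.5, 10mM Mg acetate, 0.01% Tween-20, 0.05% BSA. qHTS titration; luminescence read by CCD imager.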
Numbers stand for hits; – = inactive; ? = inconclusive; · = no result given; [ ] = dose if it differs, or a comment. An excerpt weighted towards active compounds, which were near 7.4% of everything screened. Unless noted, the call rests on the fitted dose curve; in most records, active means well fitted curve in the direction sought with a large enough effect; inconclusive means small, poorly fitted or top-dose-only effect, or another doubt; inactive means no such curve, though single readings can be large; an effect the other way counts as inactive or inconclusive.

SMILES	SNCA expr inhib	HEK293 tox	NPR1 antag	HEK293 viab	NIH3T3 tox	FLuc inh
Cc1ccc(OCC(=O)N2CCC(Cc3n[nH]c(C)n3)CC2)cc1	–	–	–	–	–	–
O=C(NC1CCCN(c2cc(-c3ccc(F)cc3)[nH]n2)C1)c1cccc(Br)c1 (stereo not given)	?	32µM	–	–	?	–
O=c1n(-c2ccc(F)cc2F)nc2n1CCN(Cc1ccc(C(F)(F)F)cc1)C2	–	79.4µM	?	–	–	–
Cc1ccc(S(=O)(=O)N2CCC(Oc3ncccc3C(=O)N3CCOCC3)C2)cc1C (stereo not given)	–	–	–	–	–	–
CN1CC(=O)N(C2CCCC2)Cc2c(NCc3cccc(C(F)(F)F)c3)ncnc21	–	35.5µM	·	–	?	·
CN1CCC(Nc2nccc3c(=O)cc(N(C)c4ccccc4)oc23)CC1	–	–	–	–	?	–
COc1cccc(-c2cccc(CN3CCCC3C(=O)NCc3cccs3)c2)c1 (stereo not given)	–	?	·	–	?	·
CC(=O)N1CCC(C(=O)N2CCCCCCNC(=O)[C@@H]3CCCC[C@@H]32)CC1	–	–	–	–	?	–
O=C1CCC2(CCN1CC1CC1)CCN(S(=O)(=O)c1ccccc1F)CC2	–	?	–	–	–	–
CNC(=O)C1CCCN(Cc2cccc(-c3cccs3)c2)C1 (stereo not given)	·	100µM	·	·	–	·
CN1CC[C@@H](c2c(O)cc(O)c3c(=O)cc(-c4ccccc4Cl)oc23)[C@@H](O)C1	0.22µM	·	·	?	·	·
Cc1noc2c(NCCCn3ccnc3)cc(-c3ccccn3)nc12	–	–	–	–	25µM	–
CC(C)CN(C/C=C/c1ccccc1)C(=O)C1CC2(CCNCC2)CN1 (stereo not given)	–	?	–	–	?	–
COc1ccc(Nc2ccnc(N3CCN(C(=O)c4ccccc4F)CC3)n2)cc1	–	?	·	–	35µM	·
Cc1nn(-c2ccccc2)c2c1C(C(C)C)N(C1CCN(C(=O)Cc3cccc(Cl)c3)C1)C2=O (stereo not given)	·	45µM	·	·	35µM	·
CC(C)C[C@@H]1N[C@H](C(=O)NC2CCC2)Cc2c[nH]c3cccc1c23	?	45µM	–	–	50µM	–
CCc1ccc(NC(=O)Cn2c(-c3ccc(Cl)cc3)nc(C)c(CCO)c2=O)cc1	–	40µM	–	–	45µM	–
CCN1c2cc(C(=O)Nc3ccc(OC)c(OC)c3)ccc2C(=O)N2CCCCCC21 (stereo not given)	–	45µM	–	–[12.5 µM]	?	–
Cc1nc(-c2c3n(c(=O)n(CC(=O)Nc4cc(F)ccc4F)c2=O)CCCC3)no1	–	–	–	?	–	–
COc1ccc(NC(=O)C2(C)CCCc3cnc(NCc4ccccc4)nc32)cn1 (stereo not given)	–	?	–	?	?	–
COc1ccc(CN2CC(Oc3ccc(F)cc3C)C2)cc1	–	71µM	–	–	40µM	–
O=C(c1cnccn1)N1CCCC(Cc2noc(-c3ccccn3)n2)C1 (stereo not given)	–	–	–	–	–	–
Cc1cccc(-c2cccc(CN3CCC(NC(=O)Cc4cccc(Cl)c4)CC3)c2)c1	?	20µM	·	?	14.1µM	·
O=C(NC1CCN(Cc2cccc(-c3ccc(F)c(F)c3)c2)CC1)c1ccc(C(F)(F)F)cc1	–	–	·	–	–	·
O=C(Nc1cccc(C(F)(F)F)c1)c1cc(-c2ccc3c(c2)OCCO3)on1	–	·	·	–	·	·
SMILES	SNCA expr inhib	HEK293 tox	NPR1 antag	HEK293 viab	NIH3T3 tox	FLuc inh
CN1CCC(NC2(Cc3cc(C(C)(C)O)on3)COC2)CC1	–	–	–	–	–	–
O=C(Nc1cccc(Cl)c1)c1cc(-c2ccccc2)on1	–	·	·	–	·	·
CS(=O)(=O)N1CCC(Oc2ccc(C(=O)NCCc3cnccn3)cc2Cl)CC1	–	–	–	–	–	–
COC(=O)N1CCc2nc(-c3ccc(OC)cc3)nc(-c3ccccc3)c2C1	–	?	–	–	?	–
COc1ccc(Cl)cc1-c1ccc2c(c1)C(=O)N1CC[C@H](NC(=O)c3cccs3)[C@H]1C(=O)N2	?	35.5µM	?	?	?	–
COCCN1CCCN(C(=O)C2CC2)c2ccccc21	–	?	–	–	–	–

From PubChem BioAssay
